Measurements reported in PubChem BioAssay (Tox21).
Activity calls are given as the source filed them. The call rests on the fitted dose curve; in most records, active means well fitted curve in the direction sought with a large enough effect in the repeat runs; inconclusive means weak or mixed curves; inactive means flat fitted curve, though single readings scatter.

Assays:
[1] = qHTS assay to test for compound auto fluorescence at 535 nm (green) in HEK293 cells (AID 720680)
[2] = qHTS assay to test for compound auto fluorescence at 460 nm (blue) in HEK293 cell free culture (AID 720681)
Procedure, shortened: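 Compounds were added to cell-free DMEM with 10% FBS and fluorescence read directly. The blue channel used 405 nm excitation and 460 nm emission, with triamterene as the reference fluorophore.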

[3] = qHTS assay to test for compound auto fluorescence at 535 nm (green) in HEK293 cell free culture (AID 720682)
Procedure, shortened: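 Measurement is a direct plate read of green fluorescence (485 nm in, 535 nm out) after compound addition to serum-supplemented DMEM lacking cells, with fluorescein used to express intensities.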

[4] = qHTS assay to test for compound auto fluorescence at 590 nm (red) in HEK293 cell free culture (AID 720683)
Procedure, shortened: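 Cell-free wells of DMEM with 10% FBS received compound, and intrinsic fluorescence was read at excitation/emission 540/590 nm. Values expressed as equivalence to Rose Bengal sodium.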

[5] = qHTS assay to test for compound auto fluorescence at 590 nm (red) in HepG2 cell free culture (AID 720684)
Procedure, shortened: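 Auto fluorescence equivalency versus Rose Bengal sodium, red channel Ex/Em 540/590 nm; compounds in cell-free MEM/10% FBS; DMSO vehicle control.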

[6] = qHTS assay to test for compound auto fluorescence at 460 nm (blue) in HepG2 cell free culture (AID 720685)
Procedure, shortened: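 Cell-free plates of MEM plus 10% FBS received 23 nL compound or DMSO vehicle; blue-channel (405/460 nm) intensity scored against triamterene as reference fluorophore.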

[7] = qHTS assay to test for compound auto fluorescence at 535 nm (green) in HepG2 cell free culture (AID 720686)
[8] = qHTS assay to test for compound auto fluorescence at 460 nm (blue) in HepG2 cells (AID 720687)
Procedure, shortened: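 HepG2 cells in MEM with 10% FBS, attached overnight at 37 C, were exposed to compound or DMSO for 1 hr at 37 C, 5% CO2. Blue fluorescence was read at 405/460 nm, with triamterene as reference fluorophore.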
On the % scale 0 is the no-effect control and ±100 the full control effect.

C=CC(O)CCCCC (configuration not stated)
inactive: outcome [1] | Potency [2] | outcome [3] | outcome [4] | outcome [5] | outcome [6] | outcome [7] | outcome [8]

Oc1ccc(Oc2ccccc2)cc1
inactive: outcome [1] | Potency [2] | outcome [3] | outcome [4] | outcome [5] | outcome [6] | outcome [7] | outcome [8]

COC=O
inactive: fluorescence, % of fluorescein [1] -0.112% [at 9.17 µM] | fluorescence, % of fluorescent control [2] -0.168% [at 9.17 µM] | activity change [3] -0.0308% [at 9.17 µM] | fluorescence, % of fluorescent control [4] -0.0562% [at 9.17 µM] | fluorescence, % of Rose Bengal [5] -0.0589% [at 9.17 µM] | fluorescence, % of fluorescent control [6] -0.142% [at 9.17 µM] | fluorescence, % of fluorescein control [7] -0.0327% [at 9.17 µM] | fluorescence, % of fluorescent control [8] -0.259% [at 9.17 µM]

O=P(c1ccccc1)(c1ccccc1)c1ccccc1
inactive: outcome [1] | Potency [2] | outcome [3] | outcome [4] | outcome [5] | outcome [6] | outcome [7] | outcome [8]

Cc1nc2sccn2c(=O)c1CCN1CCC(=C(c2ccc(F)cc2)c2ccc(F)cc2)CC1
inactive: outcome [1] | Potency [2] | outcome [3] | outcome [4] | outcome [5] | outcome [6] | outcome [7] | outcome [8]

O=C(Nc1ccccc1)c1cc([N+](=O)[O-])ccc1Cl
inactive: outcome [1] | Potency [2] | outcome [3] | outcome [4] | outcome [5] | outcome [6] | outcome [7] | outcome [8]

C[Si](C)(C)O[Si](C)(C)O[Si](C)(C)C
inactive: outcome [1] | Potency [2] | outcome [3] | outcome [4] | outcome [5] | outcome [6] | outcome [7] | outcome [8]

CCCCCCCCS
inactive: outcome [1] | Potency [2] | outcome [3] | outcome [4] | outcome [5] | outcome [6] | outcome [7] | outcome [8]

CC1(COc2ccc(CC3SC(=O)NC3=O)cc2)CCCCC1 (configuration not stated)
inactive: outcome [1] | Potency [2] | outcome [3] | outcome [4] | outcome [5] | outcome [6] | outcome [7] | outcome [8]

CC1(C)CC(O)CC(C)(C)N1[O]
inactive: outcome [1] | Potency [2] | outcome [3] | outcome [4] | outcome [5] | outcome [6] | outcome [7] | outcome [8]

CCCC(=O)OCc1ccccc1
inactive: outcome [1] | Potency [2] | outcome [3] | outcome [4] | outcome [5] | outcome [6] | outcome [7]

CC1(C)[C@@H]2CC[C@]3(C2)[C@@H]1C(=O)CCC3(C)C
inactive: outcome [1] | Potency [2] | outcome [3] | outcome [4] | outcome [5] | outcome [6] | outcome [7] | outcome [8]

Nc1ccc(-c2ccc(F)cc2)cc1
inactive: outcome [1] | Potency [2] | outcome [3] | outcome [4] | outcome [5] | outcome [6] | outcome [7] | outcome [8]

FC(F)(Cl)C(F)(Cl)Cl
inactive: outcome [1] | Potency [2] | outcome [3] | outcome [4] | outcome [5] | outcome [6] | outcome [7] | outcome [8]

C[C@]12CCC(=O)C=C1[C@@H]1C[C@@H]1[C@H]1[C@@H]3[C@@H]4C[C@@H]4[C@@]4(CCC(=O)O4)[C@@]3(C)CC[C@@H]12
inactive: outcome [1] | Potency [2] | outcome [3] | outcome [4] | outcome [5] | outcome [6] | outcome [7]

C(/C=C/C=C/Nc1ccccc1)=Nc1ccccc1
inactive: outcome [1] | Potency [2] | outcome [3] | outcome [4] | outcome [5] | outcome [6] | outcome [7] | outcome [8]

O=Cc1ccc(Cl)c([N+](=O)[O-])c1
inactive: outcome [1] | Potency [2] | outcome [3] | outcome [4] | outcome [5] | outcome [6] | outcome [7]

Sc1nc(S)nc(S)n1
inactive: outcome [1] | Potency [2] | outcome [3] | outcome [4] | outcome [5] | outcome [6] | outcome [7] | outcome [8]

CC(C)Cc1nccs1
inactive: outcome [1] | Potency [2] | outcome [3] | outcome [4] | outcome [5] | outcome [6] | outcome [7] | outcome [8]

c1ccc(CCNc2nc(-c3ccccc3)cs2)cc1
inactive: outcome [1] | Potency [2] | outcome [3] | outcome [4] | outcome [5] | outcome [6] | outcome [7] | outcome [8]

CC(C)NC(=O)c1ccccc1N
inactive: outcome [1] | Potency [2] | outcome [3] | outcome [4] | outcome [5] | outcome [6] | outcome [7]

Cc1c(-c2cccnc2)c2ccccc2n1CCCCC(=O)O
inactive: outcome [1] | Potency [2] | outcome [3] | outcome [4] | outcome [5] | outcome [6] | outcome [7] | outcome [8]

CC(C)=CCCC(C)C=O (configuration not stated)
inactive: outcome [1] | Potency [2] | outcome [3] | outcome [4] | outcome [5] | outcome [6] | outcome [7] | outcome [8]

C[C@H]1C[C@H]2[C@@H]3CCC4=CC(=O)C=C[C@]4(C)[C@@]3(F)[C@@H](O)C[C@]2(C)[C@@]1(O)C(=O)COP(=O)(O)O
inactive: outcome [1] | Potency [2] | outcome [3] | outcome [4] | outcome [5] | outcome [6] | outcome [7] | outcome [8]

CCCCCCCCCCCCCCCCCCCl
inactive: fluorescence, % of fluorescein [1] -0.0209% [at 3.72 µM] | fluorescence, % of fluorescent control [2] -0.0234% [at 3.72 µM] | activity change [3] 0.0076% [at 3.72 µM] | fluorescence, % of fluorescent control [4] 0.0246% [at 3.72 µM] | fluorescence, % of Rose Bengal [5] -0.217% [at 3.72 µM] | fluorescence, % of fluorescent control [6] -0.0175% [at 3.72 µM] | fluorescence, % of fluorescein control [7] 0.0829% [at 3.72 µM] | fluorescence, % of fluorescent control [8] -0.0032% [at 3.72 µM]

CCOc1ccccc1O
inactive: outcome [1] | Potency [2] | outcome [3] | outcome [4] | outcome [5] | outcome [6] | outcome [7] | outcome [8]

CCOc1ccc(NC(C)=O)cc1N
inactive: outcome [1] | Potency [2] | outcome [3] | outcome [4] | outcome [5] | outcome [6] | outcome [7] | outcome [8]
